From PubChem
Shown are actives, neighbours in structure and some others; about 0.9% of the full set was active somewhere.
PPARg SRC-3 ag – PPARgamma agonists recruiting SRC-3 coactivator, primary screen, biochemical; Peroxisome proliferator-activated receptor gamma (Homo sapiens), P37231; biochemical PPARgamma/SRC-3 coactivator recruitment assay; activation, % at 8 µM; 0.26% of 200,000 active; AID 731, 2007; in the data active means activation above about 23%;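 further: 0% = DMSO and 100% = reference agonist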
Target sequence (P37231 whole entry, looked up): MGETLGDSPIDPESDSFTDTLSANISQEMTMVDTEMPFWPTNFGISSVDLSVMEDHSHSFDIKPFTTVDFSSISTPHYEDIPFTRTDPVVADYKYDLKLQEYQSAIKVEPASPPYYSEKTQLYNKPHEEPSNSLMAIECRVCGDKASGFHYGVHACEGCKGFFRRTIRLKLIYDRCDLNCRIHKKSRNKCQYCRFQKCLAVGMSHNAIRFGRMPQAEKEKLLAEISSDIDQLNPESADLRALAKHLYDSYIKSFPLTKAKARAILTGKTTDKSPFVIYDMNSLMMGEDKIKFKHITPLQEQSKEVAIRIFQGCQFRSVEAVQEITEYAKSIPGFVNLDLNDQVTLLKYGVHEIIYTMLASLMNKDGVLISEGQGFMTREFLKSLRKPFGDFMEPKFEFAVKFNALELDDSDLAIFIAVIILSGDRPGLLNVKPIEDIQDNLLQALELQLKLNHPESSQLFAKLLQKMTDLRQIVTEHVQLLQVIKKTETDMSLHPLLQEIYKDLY
SRC2 TRFRET art – TR-FRET signal artefacts, primary screen, artefact control for PPARgamma SRC-2 agonist project, biochemical; 0.4% of 200,000 active; TR-FRET artefact counter-screen; active compounds read high; TR-FRET ratio at 8 µM; AID 1049, 2008
SRC1 TRFRET art – TR-FRET detection interference compounds, primary screen, artefact control for PPARgamma SRC-1 recruitment agonists, biochemical, TR-FRET emission ratio; 0.34% of 99,000 active; TR-FRET detection artefact counter-screen; active compounds read high; TR-FRET ratio at 8 µM; AID 1051, 2008; in the data active means TR-FRET ratio above about 2300
SRC3 TRFRET art – TR-FRET detection interference compounds, artefact control for PPARgamma SRC-3 recruitment agonists, biochemical, TR-FRET ratio. TR-FRET ratio at 8 µM. 0.39% of 99,000 active. TR-FRET artefact counter-screen, PPARgamma/SRC-3 format; active compounds read high
PPARg SRC2 recr – agonists of PPARg-SRC-2 recruitment, primary screen, biochemical, HTS; PPARgamma LBD-SRC-2 recruitment; Peroxisome proliferator-activated receptor gamma (Homo sapiens), P37231; activation, % at 8 µM; 0.34% of 200,000 active; in the data active means activation above about 22%;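 further: 0% = vehicle and 100% = reference agonist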
PPARg SRC1 recr – PPARgamma agonists recruiting SRC-1 coactivator, primary screen, biochemical | Peroxisome proliferator-activated receptor gamma (Homo sapiens), P37231 | PPARgamma-SRC-1 coactivator recruitment biochemical assay | activation, % at 8 µM | 0.41% of 200,000 active | AID 631, 2007; in the data active means activation above about 19%;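 further: 0% = DMSO and 100% = reference agonist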
* = called active by the depositor; / = no result shown. Unless noted, no stated cut-off is given here; in the data, active means TR-FRET ratio above about 2000; inactive means the rest.

SMILES	PPARg SRC-3 ag	SRC2 TRFRET art	SRC1 TRFRET art	SRC3 TRFRET art	PPARg SRC2 recr	PPARg SRC1 recr
O=C(Nc1cc(S(=O)(=O)N2CCOCC2)ccc1N1CCCC1)c1ccc2c(c1)S(=O)(=O)c1ccccc1C2=O	0	1978*	2072	1512	4	-1
COc1ccccc1OC(C)C(=O)Nc1nc(-c2ccc(S(=O)(=O)N3CCOCC3)cc2)cs1 (configuration not stated)	-12	2207*	/	/	9	5
Oc1ccc(NCc2cccc(OCc3ccc(F)cc3)c2)cc1	3	1856	1688	1598	-1	23*
Cc1onc(-c2c(F)cccc2Cl)c1C(=O)Nc1cccc(S(=O)(=O)NCc2ccco2)c1	2	1638	1746	1419	9	7
Nc1ccc(-c2cn3cccnc3n2)cc1	12	1474	1719	2118*	9	1
COc1ccc(C(=O)Nc2cc(-c3nn4c(C)nnc4s3)ccc2C)cc1	6	1579	/	/	5	4
O=C(CSc1nnc(C2CC2)n1Cc1ccco1)NCC(F)(F)F	0	1660	2315*	1469	4	2
CCOC(=O)c1ccc2nc(CCC(=O)N[C@H](C(=O)OC)C(C)C)c(=O)n(CC)c2c1	-3	1309	1731	1439	0	3
O=C(NCc1ccccn1)c1cc(-c2ccccc2)nc2ccccc12	-3	1426	1648	1462	6	-4
COC(=O)c1ccccc1NC(=S)N(Cc1ccc2c(c1)OCO2)Cc1cc2ccc(OC)cc2[nH]c1=O	-1	1721	1854	2123*	13	-5
COc1ccc2[nH]c3ccccc3c2c1	-5	1426	/	/	8	-3
Cc1cc(C)c[n+](-c2[nH]c(=O)sc2/C=N/N=C(\N)[S-])c1	2	1777	1914	1473	4	9
O=C(Nc1nc2nccc(-c3ccccc3)n2n1)C(Cl)(Cl)Cl	-6	1394	1720	1264	-5	-2
CCOC(=O)c1c(NC(=O)CSc2nnc(-c3c[nH]c4ccccc34)n2CCOC)sc2c1CCCCC2	8	1477	1650	1556	0	-1
O=C(N/N=C/c1ccc(O)cc1)c1csc2ccccc12	-1	1408	/	/	1	46*
O=C(NCc1ccco1)c1cc(-c2cccnc2)nc2ccccc12	-4	1779	2325*	1623	12	3
O=C(CSc1ccc(Br)c2cccc(Cl)c12)Nc1ccc(S(=O)(=O)Nc2nccs2)cc1	12	1982*	2830*	2321*	10	30*
Cc1ccc(-c2[nH]c(=S)[nH]c(=O)c2C#N)cc1	18	2179*	2571*	2293*	-4	-18
CCSC(=Nc1ccccc1)Nc1ccccc1	6	1603	1977	1519	3	13
COc1ccc(OC)c(/C=N\NC(=O)CC(=O)NCCc2ccccc2)c1	4	1584	2318*	1704	10	7
O=C(N/N=C/c1ccc(OC(F)F)cc1OC(F)F)NC1CCCCC1	4	1673	1942	1674	3	3
COc1ccc(-c2noc(-c3ccc(Br)o3)n2)cc1OC	36*	1607	/	/	-1	6
CC1(C)Cc2c(C#N)c(SCC(=O)c3ccccc3)nc(N3CCOCC3)c2CS1	2	2038*	/	/	7	8
CCCc1cc(=O)[nH]c(SCC(=O)N(C)Cc2ccccc2)n1	5	1409	/	/	9	3
O=C(Nc1ccccc1Br)C1CC(=O)N(c2ccc3c4c(cccc24)CC3)C1 (configuration not stated)	-1	1647	1844	1688	5	4
SMILES	PPARg SRC-3 ag	SRC2 TRFRET art	SRC1 TRFRET art	SRC3 TRFRET art	PPARg SRC2 recr	PPARg SRC1 recr
O=C(CCCn1c(=S)[nH]c2cc3c(cc2c1=O)OCO3)N1CCN(c2ccccc2F)CC1	-1	1568	/	/	5	-1
O=S1(=O)CC2N=C(N(Cc3ccc(F)cc3Cl)c3ccccc3F)SC2C1 (configuration not stated)	-6	1811	1784	1453	25*	3
CC1(C)OC(c2ccccc2)=C/C(=C/C=N/NC(=O)c2ccncc2)O1	3	1561	1941	1591	9	8
Cc1ccc(-n2c(N)c(C(=O)N3CCN(C)CC3)sc2=S)cc1	30*	1307	/	/	-4	3
COc1cccc2sc(N3CCN(c4nc5ccccc5s4)CC3)nc12	31*	1528	/	/	3	12
Clc1ccc2nc(-c3ccc4c(c3)OCO4)cn2c1	4	1519	1809	1526	2	1
CC(C)C(C)(C#N)NC(=O)CSc1nnc(-c2ccncc2)n1Cc1ccccc1 (configuration not stated)	8	1578	/	/	11	7
CCOC(=O)c1nn(-c2ccc(Cl)cc2)c2nc(-c3ccc(C)cc3)c(C#N)c(=O)n12	52*	1733	/	/	0	8
Cc1ccc(S(=O)(=O)c2c(COC(=O)c3ccc(Cl)cc3)c(-c3ccccc3)nn2C)cc1	3	1546	/	/	1	9
Cc1cc(NC(=O)CN2C(=O)NC3(CCC(C)CC3)C2=O)no1 (configuration not stated)	5	1764	2022	1468	22*	5
CC1(C)Cc2ccccc2-c2nc3n(c(=O)c21)CCS3	7	1747	1872	1484	5	4
CCc1nc(SCC(=O)NCCc2ccccc2)c2oc3ccccc3c2n1	3	2202*	/	/	13	-4
O=C(Nc1ccccc1)c1sc(N2CCOCC2)nc1-c1ccccc1	7	1762	2033	1655	13	6
O=C(O)c1ccccc1NS(=O)(=O)c1ccccc1C(F)(F)F	3	1535	/	/	1	2
Cc1ccc(N=Nc2c(N)n(-c3ccccc3)[nH]c2=O)cc1	26*	1609	/	/	9	7
C/C(=N\NC(=O)CSCc1cccc(Br)c1)c1ccc([N+](=O)[O-])cc1	-3	1266	/	/	-1	-10
COc1ccc(NC(=O)CC2C(=O)N(c3cccc(OC)c3)C(=O)N2Cc2ccco2)cc1 (configuration not stated)	0	1602	1908	1708	14	7
O=C(NCc1ccco1)c1cc(-c2ccncc2)nc2ccccc12	2	1597	/	/	0	1
O=C(NC1CCCCC1)[C@H](CSCc1ccccc1)N1Cc2ccccc2C1=O	0	1419	1719	1505	-13	-13
